Test results as given in PubChem BioAssay.
Values without a mark were called inactive. A call without a number means that no potency is given here. For some of these results: Potency and affinity values are given separately. The source made the active and inactive calls. Unless noted, the rule behind the calls is not given here.

Tests used:
[1] = antimalarial activity against Dd2 strain (AID 2302;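 active = growth inhibition above 50% at the single 2 µM test dose, taken to imply half-maximal potency below 2 µM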); settings: P. falciparum Dd2 in RBCs, LDH growth readout, 72 h; at 2 µM; hits give high values
[2] = human hepatoma cell viability loss – ATP luminescence, cytotoxicity control for P. falciparum antimalarial project, primary screen (AID 2303;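 active = inhibition above 50%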); settings: HepG2 viability, 24-48 h, at 10 µM, hits give high values
[3] = biological target: L-lactate dehydrogenase (Plasmodium falciparum (isolate CDC / Honduras)) (UniProt Q27743); test: PfLDH activity inhibition – cell lysate, 3D7 strain, counter-screen for P. falciparum growth inhibition project (AID 2304); settings: P. falciparum 3D7 crude extract, LDH APAD/NBT absorbance; at 2 µM; hits give high values
Sequence of L-lactate dehydrogenase (Plasmodium falciparum (isolate CDC / Honduras)) (Q27743 whole entry, looked up): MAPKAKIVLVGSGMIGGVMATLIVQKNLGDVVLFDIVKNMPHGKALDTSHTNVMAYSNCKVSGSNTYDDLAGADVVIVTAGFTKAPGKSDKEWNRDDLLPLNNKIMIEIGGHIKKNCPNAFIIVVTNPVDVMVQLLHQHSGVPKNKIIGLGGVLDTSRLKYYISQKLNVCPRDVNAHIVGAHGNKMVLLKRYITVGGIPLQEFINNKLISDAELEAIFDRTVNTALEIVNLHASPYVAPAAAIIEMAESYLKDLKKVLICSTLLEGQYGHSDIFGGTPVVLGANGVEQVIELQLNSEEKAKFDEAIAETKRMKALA

[4] = inhibition of 3D7 malaria parasite growth – strain 3D7 (AID 2306); settings: P. falciparum 3D7 erythrocytic growth, LDH absorbance, 72 h; at 2 µM; hits give high values
[5] = biological target: Calcium-dependent protein kinase 1 (Plasmodium falciparum (isolate 3D7)) (UniProt P62344); test: PfCDPK1 kinase inhibitors, biochemical, TCAMS library (AID 1159585; cut-off not given, nearly all actives have IC50 up to about 0.98 µM;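 note: inhibitors leave more ATP so luminescence rises with inhibition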); settings: recombinant PfCDPK1, Kinase-Glo ATP depletion luminescence
Sequence of Calcium-dependent protein kinase 1 (Plasmodium falciparum (isolate 3D7)) (P62344 whole entry, looked up): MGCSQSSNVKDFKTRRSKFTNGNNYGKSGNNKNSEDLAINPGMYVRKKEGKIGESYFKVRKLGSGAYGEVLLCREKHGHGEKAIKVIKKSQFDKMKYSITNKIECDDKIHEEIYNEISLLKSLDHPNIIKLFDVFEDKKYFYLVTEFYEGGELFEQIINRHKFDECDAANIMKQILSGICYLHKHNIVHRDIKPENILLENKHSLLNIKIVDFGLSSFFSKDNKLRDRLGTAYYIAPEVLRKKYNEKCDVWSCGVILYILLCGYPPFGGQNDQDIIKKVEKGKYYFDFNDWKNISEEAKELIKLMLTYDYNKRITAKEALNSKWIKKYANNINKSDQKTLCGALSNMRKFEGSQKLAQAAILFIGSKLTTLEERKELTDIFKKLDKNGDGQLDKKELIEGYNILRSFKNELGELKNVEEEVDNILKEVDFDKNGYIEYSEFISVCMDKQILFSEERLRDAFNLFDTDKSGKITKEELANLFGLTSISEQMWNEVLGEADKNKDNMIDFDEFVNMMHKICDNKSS

[6] = biological target: Plasmodium falciparum protein kinase 6 (PK6, PF3D7_1337100) (UniProt Q8IDW1); test: PfPK6 kinase inhibitors, biochemical, TCAMS library (AID 1159586); settings: recombinant PfPK6, Kinase-Glo ATP depletion luminescence
Sequence of Plasmodium falciparum protein kinase 6 (PK6, PF3D7_1337100) (Q8IDW1 1-305): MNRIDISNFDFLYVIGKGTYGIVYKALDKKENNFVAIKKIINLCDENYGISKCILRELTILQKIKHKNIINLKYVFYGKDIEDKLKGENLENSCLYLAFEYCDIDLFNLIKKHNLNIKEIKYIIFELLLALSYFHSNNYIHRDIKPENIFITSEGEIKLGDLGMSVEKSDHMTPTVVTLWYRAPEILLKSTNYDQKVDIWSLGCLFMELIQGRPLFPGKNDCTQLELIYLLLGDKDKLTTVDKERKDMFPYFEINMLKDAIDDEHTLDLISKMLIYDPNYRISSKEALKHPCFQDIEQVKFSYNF

[7] = biological target: Protein kinase 7 (PK7), Plasmodium falciparum 3D7 (PF3D7_0213400) (UniProt Q7YTF7); test: inhibition of Plasmodium PK7 catalytic activity – biochemical, TCAMS antimalarial set, Kinase-Glo luminescence (AID 1159587); settings: recombinant PfPK7, Kinase-Glo ATP depletion luminescence
Sequence of Protein kinase 7 (PK7), Plasmodium falciparum 3D7 (PF3D7_0213400) (Q7YTF7 1-343): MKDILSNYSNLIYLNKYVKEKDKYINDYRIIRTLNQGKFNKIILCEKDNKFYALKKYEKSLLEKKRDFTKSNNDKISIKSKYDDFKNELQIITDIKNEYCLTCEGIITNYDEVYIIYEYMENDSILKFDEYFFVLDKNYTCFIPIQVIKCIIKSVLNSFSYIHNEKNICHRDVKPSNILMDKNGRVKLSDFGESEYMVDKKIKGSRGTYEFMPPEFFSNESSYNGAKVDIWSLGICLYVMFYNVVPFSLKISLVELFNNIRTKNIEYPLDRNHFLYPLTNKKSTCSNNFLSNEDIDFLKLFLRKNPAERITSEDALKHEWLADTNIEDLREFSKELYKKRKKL

[8] = biological target: Calcium-dependent protein kinase 4 (Plasmodium falciparum (isolate 3D7)) (UniProt Q8IBS5); test: PfCDPK4 kinase inhibitors, biochemical, TCAMS library (AID 1159588; cut-off not given, nearly all actives have IC50 up to about 0.91 µM); settings: recombinant PfCDPK4, Kinase-Glo ATP depletion luminescence
Sequence of Calcium-dependent protein kinase 4 (Plasmodium falciparum (isolate 3D7)) (Q8IBS5 whole entry, looked up): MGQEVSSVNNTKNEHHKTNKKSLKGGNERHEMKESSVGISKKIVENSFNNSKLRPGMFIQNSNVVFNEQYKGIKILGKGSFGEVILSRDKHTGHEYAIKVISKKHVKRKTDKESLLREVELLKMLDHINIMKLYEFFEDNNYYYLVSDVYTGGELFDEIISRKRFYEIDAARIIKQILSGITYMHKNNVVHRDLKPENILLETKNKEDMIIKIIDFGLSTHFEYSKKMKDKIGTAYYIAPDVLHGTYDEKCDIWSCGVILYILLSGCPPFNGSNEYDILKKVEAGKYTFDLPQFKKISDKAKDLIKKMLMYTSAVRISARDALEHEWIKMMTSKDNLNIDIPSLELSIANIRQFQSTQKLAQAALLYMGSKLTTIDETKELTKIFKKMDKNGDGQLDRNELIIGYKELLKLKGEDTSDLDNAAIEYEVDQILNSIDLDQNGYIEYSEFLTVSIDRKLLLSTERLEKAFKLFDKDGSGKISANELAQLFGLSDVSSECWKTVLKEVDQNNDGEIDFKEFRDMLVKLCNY

Structure (SMILES) | growth inhibition [1] | inhibition [2] | inhibition [3] [%] | growth inhibition [4] | outcome [5] | outcome [6] | outcome [7] | outcome [8]
Nc1nc2ccc(S(=O)(=O)Nc3ccc(C(=O)N[C@@H](CCC(=O)O)C(=O)O)c(F)c3)cc2c(=O)[nH]1 | 16% | 37% | 4 | 97% (active) | inactive | inactive | inactive | inactive
O=[N+]([O-])c1cccc(C=NNc2ccnc3ccc(C(F)(F)F)cc23)c1 | 35% | -6% | -2 | 96% (active) | inactive | inactive | inactive | inactive
OC1CCN(c2cc(-c3ccccn3)nc(-c3ccccn3)n2)CC1 | 97% (active) | 43% | -2 | 83% (active) | inactive | inactive | inactive | inactive
Cc1ccc(Cc2cnc(CN3CCCCC3)c(O)c2)cc1 | 75% (active) | 4% | 1 | 93% (active) | inactive | inactive | inactive | inactive
COc1cc2nc(NC3CCN(Cc4ccccc4)CC3)nc(N)c2cc1OC | 30% | 27% | -2 | 101% (active) | inactive | inactive | inactive | inactive
COc1ccc(S(=O)(=O)Nc2cc(Br)cc3c2OCCC3)cc1N1CCN(C(=O)C(Cl)(Cl)Cl)CC1 | 51% (active) | 4% | -2 | 90% (active) | inactive | inactive | inactive | inactive
CCN(CC)CC(O)c1cc(-c2ccc(OC)cc2)nc2cc(Cl)ccc12 (stereo not drawn) | 98% (active) | 12% | -10 | 99% (active) | inactive | inactive | inactive | inactive
CC(CN(C)C)C(=O)Nc1ccc(-c2ccc(-c3nc4ccccc4[nH]3)s2)cc1 (stereo not drawn) | 86% (active) | 14% | 5 | 100% (active) | inactive | inactive | inactive | inactive
CCOC(=O)c1ccc(-c2cnc(N)c(-c3nc4c(C)cccc4[nH]3)c2)cc1 | 79% (active) | 43% | -4 | 102% (active) | inactive | inactive | inactive | inactive
CC(C)(C)C1CCC(C(=O)c2ccc3ccccc3c2O)CC1 (stereo not drawn) | 63% (active) | -4% | -1 | 83% (active) | inactive | inactive | inactive | inactive
Oc1ccc(CCCNc2nc(NCc3cccc4ccccc34)nc(NC3CCNCC3)n2)cc1 | -3% | 8% | 1 | 91% (active) | inactive | inactive | inactive | inactive
CCC(C)(C)c1ccc(S(=O)(=O)Nc2ccc(Cl)c(OCCN3CCCCC3)c2)cc1 | 93% (active) | 100% (active) | 0 | 88% (active) | inactive | inactive | inactive | inactive
CCC(C)CN1CCCN(c2ccc(NC(=O)c3cccs3)cc2)CC1 (stereo not drawn) | 95% (active) | 4% | -2 | 91% (active) | inactive | inactive | inactive | inactive
CCN(CC)CCN(Cc1ccc(-c2ccc(C(F)(F)F)cc2)cc1)C(=O)Cn1c(CCc2c(F)cccc2F)nc(=O)c2ccccc21 | 61% (active) | 36% | -3 | 102% (active) | inactive | inactive | inactive | inactive
Cc1ccc(NC(=O)c2cc([N+](=O)[O-])ccc2NCc2cccnc2)cc1Cl | 58% (active) | 9% | -5 | 86% (active) | inactive | inactive | inactive | inactive
O=C(Nc1ccc(-c2cccc(-c3nc4ccc(C(F)(F)F)cc4[nH]3)c2)cc1)Nc1ccc(Cl)c(Cl)c1 | 23% | 42% | 7 | 98% (active) | inactive | inactive | inactive | inactive
COC(=O)c1ccc(CCC(C)NCC(O)c2cccc(Cl)c2)cc1 (stereo not drawn) | 94% (active) | -4% | 1 | 100% (active) | inactive | inactive | inactive | inactive
CN(C)CCN(Cc1ccc(-c2ccc(CNCCc3ccccc3)cc2)nc1)C(=O)CCC1CCCC1 | 89% (active) | 98% (active) | -3 | 96% (active) | inactive | inactive | inactive | inactive
CCn1c(-c2nc(-c3ccc4c(c3)OCO4)cnc2N)nc2cnccc21 | 98% (active) | 94% (active) | -7 | 100% (active) | inactive | inactive | inactive | inactive
O=C(Nc1ccc2c(c1)CCC2)c1ccc(N2CCN(c3ccncc3)CC2)cc1 | 75% (active) | 72% (active) | 4 | 101% (active) | inactive | inactive | inactive | inactive
Cc1nnc2c(NC(=O)NC3CCCC3)cc3ccc(-c4cccc(CN5CCN(C)CC5)c4)cc3n12 | 68% (active) | 54% (active) | 2 | 91% (active) | inactive | inactive | inactive | inactive

Structure (SMILES) | growth inhibition [1] | inhibition [2] | inhibition [3] [%] | growth inhibition [4] | outcome [5] | outcome [6] | outcome [7] | outcome [8]
COc1ccc(C=NNc2cc(C)nc3ccccc23)c2ccccc12 | 69% (active) | 26% | -1 | 99% (active) | inactive | inactive | inactive | inactive
Cn1ncc2c3c(CCN4CCC(NCc5cc6c(cn5)OCC6)CC4)c(Cl)cnc3ccc21 | 0% | 4% | 2 | 94% (active) | inactive | inactive | inactive | inactive
CCCC(=O)c1cnc2cc(O)ccc2c1Nc1ccccc1C | 93% (active) | 14% | -8 | 99% (active) | inactive | inactive | inactive | inactive
Cc1ccccc1-c1cc(=O)c2cc(NC(=O)c3cccs3)ccc2o1 | 95% (active) | 22% | -4 | 96% (active) | inactive | inactive | inactive | inactive
COC(=O)CCCCCOc1cc(Cc2cnc(N)nc2N)cc(OC)c1OC | -3% | -15% | 2 | 90% (active) | inactive | inactive | inactive | inactive
COc1cc(CCNc2nc(NCc3cccc4ccccc34)nc(N3CCC(N)CC3)n2)ccc1O | 59% (active) | 16% | 5 | 100% (active) | inactive | inactive | inactive | inactive
O=C(Cn1c(CCc2cccc(F)c2F)cc(=O)c2cccnc21)N(CCN1CCCC1)Cc1ccc(-c2ccc(C(F)(F)F)cc2)cc1 | 64% (active) | 48% | -3 | 99% (active) | inactive | inactive | inactive | inactive
O=C(Nc1ccc(N2CCN(Cc3cccc(F)c3)CC2)cc1)c1cccs1 | 92% (active) | -5% | -1 | 95% (active) | inactive | inactive | inactive | inactive
CC(=O)c1sc(Cc2nc3ccccc3s2)nc1C | 88% (active) | -13% | 1 | 94% (active) | inactive | inactive | inactive | inactive
CN(C)CCN(C)Cc1ccc(-c2ccc3c(Nc4ccc(Oc5ccccn5)cc4)ccnc3c2)o1 | 100% (active) | 16% | 6 | 100% (active) | inactive | inactive | inactive | inactive
CCc1c(CCNCCCCCCNC(C)Cc2ccc3c(c2CC)OCO3)ccc(OC)c1OC (stereo not drawn) | 64% (active) | 100% (active) | 0 | 101% (active) | inactive | inactive | inactive | inactive
c1ccc(Nc2nc(-c3ccccn3)cs2)nc1 | 93% (active) | 45% | 2 | 87% (active) | inactive | inactive | inactive | inactive
COc1cccc(CNC[C@@H](O)[C@H](Cc2ccccc2)NC(=O)c2cc(OC(C)C)cc(N3CCCCS3(=O)=O)c2)c1 | 49% | 8% | 5 | 95% (active) | inactive | inactive | inactive | inactive
Cc1cc(CNCCCCCNCc2cccc([N+](=O)[O-])c2)ccc1O | -2% | 14% | 0 | 98% (active) | inactive | inactive | inactive | inactive
O=C(c1cccc(Br)c1)N1CCN(c2ccc([N+](=O)[O-])c(NC3CC3)c2)CC1 | 100% (active) | 5% | 3 | 99% (active) | inactive | inactive | inactive | inactive
COc1ccc(CN(C)CCCc2ccc(NC(=O)Cc3ccc4nc(-c5ccccc5)ccc4c3)cc2)cc1OC | -2% | 10% | -3 | 98% (active) | inactive | inactive | inactive | inactive
COCCNCc1ncsc1-c1ccc2c(Nc3cc(O)ccc3C)ccnc2c1 | 40% | 9% | 6 | 101% (active) | inactive | inactive | inactive | inactive
CC1(C)N=C(N)N=C(N)N1OCCCCCCOc1ccc(Cl)c2ccccc12 | 94% (active) | 62% (active) | 1 | 91% (active) | inactive | inactive | inactive | inactive
Nc1ccc(Nc2ccnc3ccc(C(F)(F)F)cc23)cc1O | 59% (active) | 1% | 5 | 98% (active) | inactive | inactive | inactive | inactive
COc1ccc(Cc2nc3c(n2C(C)=O)SC(c2ccc(Cl)c(Cl)c2)=NN3C(C)=O)cc1 | 22% | -2% | -6 | 94% (active) | inactive | inactive | inactive | inactive
